# Values joined by “and” are separate entries in the source; they are usually repeats but may differ in a detail not shown here. Identical values can stand only once. A number with no mark means an inactive call. Inconclusive results are not listed. Entries that show only a call come without a potency. Active and inactive are the calls of the source. Unless noted, calls come from the whole dose curve; as a rule, active = well fitted curve in the direction sought with a large enough effect in the repeat runs; inconclusive = weak or mixed curves; inactive = no such curve, though single readings can be large; an effect the other way counts as inactive or inconclusive.
# What was measured:
# [1] = qHTS assay for small molecule agonists of the p53 signaling pathway (AID 651631; calls by dose curve; note: nearly all actives have a fitted effect of over 15% in size; note: potency is the fitted concentration of half-maximal effect)
# Outline: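 p53RE-bla HCT-116 cells; compounds 16 h, 37 °C; LiveBLAzer B/G FRET substrate 2 h RT; fluorescence intensity read-out, qHTS format.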
# [2] = qHTS assay for small molecules that induce genotoxicity in human embryonic kidney cells expressing luciferase-tagged ATAD5 (AID 651632); note: nearly all actives have a fitted effect of over 15% in size
# Outline: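 HEK293T cells carrying a luciferase reporter tagged to ATAD5 were exposed to compound or DMSO vehicle for 16 hr at 37C, 5% CO2. Amplite was added, and after 30 min at room temperature luciferase activity was read as a marker of ATAD5 induction.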
# [3] = qHTS assay for small molecules that induce genotoxicity in human embryonic kidney cells expressing luciferase-tagged ATAD5 - cell viability (AID 651634; calls by dose curve; note: nearly all actives have a fitted effect of over 25% in size; note: potency is the fitted concentration of half-maximal effect)
# Outline: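 HEK293T cells expressing luciferase-tagged ATAD5 were exposed to compound or DMSO for 15.5 hr at 37C, 5% CO2. Viability was then read as live-cell protease activity by CellTiter-Fluor fluorescence after 30 min at 37C.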
# [4] = qHTS assay for small molecule disruptors of the mitochondrial membrane potential - cell viability (AID 720634; calls by dose curve; note: nearly all actives have a fitted effect of over 20% in size; note: potency is the fitted concentration of half-maximal effect)
# Outline: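 HepG2 cells seeded overnight at 37 C, then exposed to compound or DMSO for 1 hr at 37 C, 5% CO2. m-MPI dye added, then CellTiter-Glo for 30 min at room temperature; viability read as ATP luminescence.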
# [5] = qHTS assay for small molecule disruptors of the mitochondrial membrane potential (AID 720635); note: potency is the fitted concentration of half-maximal effect
# Outline: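 HepG2 cells (2,000/well) attached overnight at 37C, then took compound for 1 hr at 37C, 5% CO2. Mito-MPS dye was added for 30 min; fluorescence was read at 490/535 nm (monomers) and 540/590 nm (aggregates).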
# [6] = qHTS assay to test for compound auto fluorescence at 535 nm (green) in HepG2 cells (AID 720675)
# [7] = qHTS assay to test for compound auto fluorescence at 460 nm (blue) in HEK293 cells (AID 720678); note: potency is the fitted concentration of half-maximal effect
# Outline: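 Triamterene serves as the blue fluorophore standard. Compound signal at 405/460 nm is read in HEK293 wells (2,000 cells, 10% dialyzed FBS) after overnight treatment at 37C.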
# [8] = qHTS assay to test for compound auto fluorescence at 590 nm (red) in HEK293 cells (AID 720679)
# Outline: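 We plated HEK293 cells in 10% dialyzed FBS medium, let them adhere for 4-5 hr, then added 23 nL compound. Overnight at 37C and 5% CO2 preceded fluorescence measurement at 540/590nm.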
# [9] = qHTS assay to test for compound auto fluorescence at 535 nm (green) in HEK293 cells (AID 720680)
# [10] = qHTS assay to test for compound auto fluorescence at 460 nm (blue) in HEK293 cell free culture (AID 720681); note: potency is the fitted concentration of half-maximal effect
# Outline: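 Test compounds were pinned into cell-free culture medium (DMEM with 10% FBS) and fluorescence was read directly at Ex/Em 405/460 nm. Signals were expressed as fluorescence equivalents of triamterene, with DMSO vehicle as control.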
# [11] = qHTS assay to test for compound auto fluorescence at 535 nm (green) in HEK293 cell free culture (AID 720682)
# Outline: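 Cell-free medium (DMEM, 10% FBS) receives compound or DMSO by pintool. Plate read directly at Ex 485/Em 535 nm. Signal converted to fluorescein equivalency.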
# [12] = qHTS assay to test for compound auto fluorescence at 590 nm (red) in HEK293 cell free culture (AID 720683)
# Outline: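 Tox21 10K library compounds were pinned into cell-free DMEM with 10% FBS and fluorescence was read at excitation 540 nm. Activity is expressed as Rose Bengal sodium equivalency.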
# [13] = qHTS assay to test for compound auto fluorescence at 590 nm (red) in HepG2 cell free culture (AID 720684)
# Outline: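 Measured in medium alone (MEM containing 10% FBS) following pintool addition of compound; emission at 590 nm with 540 nm excitation, referenced to Rose Bengal sodium.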
# [14] = qHTS assay to test for compound auto fluorescence at 460 nm (blue) in HepG2 cell free culture (AID 720685); note: potency is the fitted concentration of half-maximal effect
# Outline: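 Compound (23 nL) or DMSO pinned into cell-free MEM with 10% FBS; blue fluorescence read at 405/460 nm excitation/emission, expressed as auto-fluorescence equivalency to triamterene.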
# [15] = qHTS assay to test for compound auto fluorescence at 535 nm (green) in HepG2 cell free culture (AID 720686)
# [16] = qHTS assay to test for compound auto fluorescence at 460 nm (blue) in HepG2 cells (AID 720687); note: potency is the fitted concentration of half-maximal effect
# Outline: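 Cells (2,000/well in MEM with 10% FBS) attached overnight at 37 C, then were exposed to compound or DMSO for 1 hr at 37 C, 5% CO2. Fluorescence read at Ex/Em 405/460 nm, expressed as triamterene-equivalent signal.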
# [17] = qHTS assay for small molecule agonists of the p53 signaling pathway - cell viability (AID 651633; calls by dose curve; note: nearly all actives have a fitted effect of over 30% in size; note: potency is the fitted concentration of half-maximal effect)
# Outline: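 p53RE-bla cells, seeded at 4,000 per well and rested 5 h at 37 C/5% CO2, received compounds in DMSO for 16 h at 37 C. CellTiter-Glo was then added, and luminescence was read after 30 min at room temperature to gauge cytotoxicity.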
# [18] = qHTS assay to test for compound auto fluorescence at 590 nm (red) in HepG2 cells (AID 720674)
# Outline: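 Compound auto-fluorescence is scored relative to Rose Bengal sodium, measured at 540/590 nm in live HepG2 cultures after 1 hr compound contact (37 C, 5% CO2).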
# [19] = molecular target: Glucocorticoid receptor (Homo sapiens) (UniProt P04150); assay: qHTS assay to identify small molecule antagonists of the glucocorticoid receptor (GR) signaling pathway (AID 720692; active = well fitted inhibition curve with a large enough effect in the signal ratio in the repeat runs, not every such curve was filed as active; the % refers to the signal ratio; note: potency is the fitted concentration of half-maximal effect)
# Chain of Glucocorticoid receptor (Homo sapiens) (P04150 whole entry, looked up): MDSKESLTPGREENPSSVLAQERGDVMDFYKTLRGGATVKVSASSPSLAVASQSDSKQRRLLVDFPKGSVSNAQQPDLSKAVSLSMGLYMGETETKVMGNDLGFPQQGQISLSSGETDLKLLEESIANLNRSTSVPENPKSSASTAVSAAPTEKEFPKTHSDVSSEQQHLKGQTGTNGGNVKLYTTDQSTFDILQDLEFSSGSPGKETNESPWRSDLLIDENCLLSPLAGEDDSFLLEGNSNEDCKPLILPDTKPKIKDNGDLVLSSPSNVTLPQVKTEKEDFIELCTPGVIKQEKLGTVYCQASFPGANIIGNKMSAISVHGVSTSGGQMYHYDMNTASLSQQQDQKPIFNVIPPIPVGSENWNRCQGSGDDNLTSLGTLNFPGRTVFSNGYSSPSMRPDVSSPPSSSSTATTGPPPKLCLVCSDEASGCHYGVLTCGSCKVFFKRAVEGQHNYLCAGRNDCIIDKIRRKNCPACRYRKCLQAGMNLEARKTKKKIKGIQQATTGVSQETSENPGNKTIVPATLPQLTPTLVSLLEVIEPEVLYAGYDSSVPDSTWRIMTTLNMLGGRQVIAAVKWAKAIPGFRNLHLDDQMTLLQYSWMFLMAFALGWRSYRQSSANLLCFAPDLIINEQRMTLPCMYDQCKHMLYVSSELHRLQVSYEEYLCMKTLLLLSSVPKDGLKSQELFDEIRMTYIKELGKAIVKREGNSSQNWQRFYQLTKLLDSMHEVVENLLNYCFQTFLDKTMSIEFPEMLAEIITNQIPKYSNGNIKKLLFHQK
# Outline: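 GR-bla HeLa cells (beta-lactamase reporter under glucocorticoid response element) were pre-plated 4 h at 37 C, treated with compounds plus 5 nM dexamethasone (final) for 18 h, then read by LiveBLAzer B/G FRET fluorescence after 2 h.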
# [20] = molecular target: Glucocorticoid receptor (Homo sapiens) (UniProt P04150); assay: qHTS assay to identify small molecule agonists of the glucocorticoid receptor (GR) signaling pathway (AID 720691; active = well fitted activation curve with a large enough effect in the signal ratio in the repeat runs, not every such curve was filed as active; the % refers to the signal ratio)
# Outline: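 GR-bla HeLa cells (beta-lactamase reporter under glucocorticoid response element) were plated 4 h at 37 C/5% CO2, given compounds in DMSO, and incubated 18 h at 37 C. LiveBLAzer B/G FRET substrate was added for 2 h at room temperature, then fluorescence intensity read.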
# Tags give direction and shape of the fitted curve or compound fluorescence and quenching.
smiles,measurement,setting,value
C#C[C@]1(OC(C)=O)CC[C@H]2[C@@H]3CCC4=C/C(=N/O)CC[C@@H]4[C@H]3CC[C@@]21CC,Potency,[1],33.5 µM (active)
same,Potency,[2],inactive
same,Potency,[3],18.8 µM (active)
same,Potency,[4],10.6 µM (active)
same,Potency,[5],13.3 µM (active)
same,Potency,[6],inactive
same,Potency,[7],inactive
same,Potency,[8],inactive
same,Potency,[9],inactive
same,Potency,[10],inactive
same,Potency,[11],inactive
same,Potency,[12],inactive
same,Potency,[13],inactive
same,Potency,[14],inactive
same,Potency,[15],inactive
same,Potency,[16],inactive
CCCCCCCCCCCCCC[N+](C)(C)C,Potency,[1],21.1 µM (active)
same,Potency,[17],26.6 µM (active)
same,Potency,[3],inactive
same,Potency,[4],inactive
same,Potency,[5],17.6 µM (active) and 13.2 µM (active) and 6.85 µM (active)
same,Potency,[18],inactive
same,Potency,[6],inactive
same,Potency,[7],inactive
same,Potency,[8],inactive
same,Potency,[9],inactive
same,Potency,[10],inactive
same,Potency,[11],inactive
same,Potency,[12],inactive
same,Potency,[13],inactive
same,Potency,[14],inactive
same,Potency,[15],inactive
same,Potency,[19],15.5 µM (active)
O=C(O)c1cc(-c2ccc(F)cc2F)ccc1O,Potency,[2],inactive
same,Potency,[17],inactive
same,Potency,[3],inactive
same,Potency,[4],inactive
same,Potency,[5],11.4 µM (active)
same,"fluorescence, relative to Rose Bengal",[18],0.164% [at 18.6 µM]
same,"fluorescence, % of triamterene",[7],-0.0352% [at 18.6 µM]
same,"fluorescence, % of fluorescein",[9],0.0391% [at 18.6 µM]
same,"fluorescence, % of fluorescent control",[10],0.0528% [at 18.6 µM]
same,activity change,[11],"-0.026% [at 18.6 µM, stronger effect = higher value]"
same,"fluorescence, % of fluorescent control",[12],-0.0186% [at 18.6 µM]
same,"fluorescence, % of Rose Bengal",[13],-0.0804% [at 18.6 µM]
same,"fluorescence, % of fluorescent control",[14],-0.0315% [at 18.6 µM]
same,"fluorescence, % of fluorescein control",[15],-0.0114% [at 18.6 µM]
same,Potency,[20],inactive
Cc1cc(=O)oc2cc(O)cc(O)c12,Potency,[2],inactive
same,Potency,[17],inactive
same,Potency,[3],inactive
same,Potency,[4],inactive
same,Potency,[5],61.3 µM (active)
same,Potency,[18],inactive
same,Potency,[6],inactive
same,Potency,[7],39.8 µM [fluorescent] (active)
same,Potency,[8],inactive
same,Potency,[10],39.8 µM (active)
same,Potency,[11],inactive
same,Potency,[12],inactive
same,Potency,[13],inactive
same,Potency,[14],39.8 µM [fluorescent] (active)
same,Potency,[15],inactive
same,Potency,[16],35.5 µM [fluorescent] (active)
Nc1nc(N)nc(-c2cc(Cl)ccc2Cl)n1,Potency,[2],inactive
same,Potency,[17],inactive
same,Potency,[3],inactive
same,Potency,[4],inactive
same,Potency,[5],inactive
same,Potency,[18],inactive
same,Potency,[7],inactive
same,Potency,[8],inactive
same,Potency,[9],inactive
same,Potency,[10],inactive
same,Potency,[11],inactive
same,Potency,[12],inactive
same,Potency,[13],inactive
same,Potency,[14],inactive
same,Potency,[15],inactive
same,Potency,[16],inactive
same,Potency,[20],inactive
same,Potency,[19],inactive
Sc1nc2ccccc2s1,Potency,[1],inactive
same,Potency,[17],inactive
same,Potency,[3],inactive
same,Potency,[4],inactive
same,Potency,[18],inactive
same,Potency,[6],inactive
same,Potency,[7],inactive
same,Potency,[8],inactive
same,Potency,[10],inactive
same,Potency,[11],inactive
same,Potency,[12],inactive
same,Potency,[13],inactive
same,Potency,[15],inactive
same,Potency,[16],inactive
same,Potency,[20],inactive
same,Potency,[19],inactive

# Source: PubChem BioAssay (Tox21)
